Data on 28 compounds can be found in PubChem BioAssay (Tox21).

Assay [1] can be described thus: A CellTox Green Cytotoxicity Assay to monitor cytotoxicity in HepG2 cells - 8 hour (AID 1224890). Further: nearly all actives have a fitted effect of over 45% in size. The method in brief: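 Read-out is fluorescence of a cyanine dye excluded from live cells that stains DNA of dead HepG2 cells, with signal proportional to cytotoxicity. Plates were read at 0, 8, 16, 24, 32 and 40 h after compound addition.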
Assay [2] is described as follows: qHTS assay to identify small molecule antagonists of the estrogen receptor alpha (ER-alpha) signaling pathway using the BG1 cell line in the presence of 0.1 nM 17-beta-estradiol - cell viability counter screen (AID 1259241). Further: nearly all actives have a fitted effect of over 40% in size. Further: potency means the concentration at half of the fitted maximal effect. The method in brief:
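VM7Luc4E2 cells (endogenous full-length ER-alpha, 4xERE-luciferase), cultured 5 days in charcoal-stripped serum, exposed to compounds with 0.1 nM 17beta-estradiol (final) for 22 hr at 37C. Viability read in same wells as live-cell protease fluorescence after 30 min.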
In general terms: In qHTS, concentration-response curves come from the screen itself.

The target of assay [3] is Estrogen receptor (Homo sapiens) (UniProt P03372). The assay is described as follows: qHTS assay to identify small molecule antagonists of the estrogen receptor alpha (ER-alpha) signaling pathway using the BG1 cell line in the presence of 0.1 nM 17-beta-estradiol (AID 1259244). Further: nearly all actives have a fitted effect of over 50% in size. Further: potency means the concentration at half of the fitted maximal effect. In outline:
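Cells: VM7Luc4E2, endogenous ER-alpha, 4x ERE-luc stable. Pre-culture 5 d, phenol red-free, charcoal-stripped FBS. Plated 24 h, compound + E2 0.1 nM final, 22 h 37C/5% CO2. Readout ONE-Glo luminescence.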

Assay [4] in a line: qHTS assay to identify small molecule phospholipidosis (PLD) inducers (AID 1259344; active means well fitted curve in the direction sought with a large enough effect; an effect the other way counts as inactive or inconclusive). The method in brief:
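HepG2 cells grown on collagen I take up LipidTOX Red while exposed to compound for 24 h; after fixation they are imaged at 20x and pit metrics are extracted.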

A short description of assay [5]: qHTS assay to identify small molecule HDAC inhibitors (AID 1259364). Further: nearly all actives have a fitted effect of over 45% in size. Further: potency means the concentration at half of the fitted maximal effect. In outline: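 Luminescence from a cell-permeant luminogenic class I/II HDAC substrate reports endogenous deacetylase activity in intact HCT-116 cells treated with compounds for 2 h.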
Assay [6] is described as follows: qHTS assay to identify small molecule HDAC inhibitors - cell viability counter screen (AID 1259365). Further: series mostly up to about 92 µM; nearly all actives have a fitted effect of over 50% in size. The method in brief:
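Wild-type HCT-116 cells, 1,500/well, cultured overnight, then compound-treated 2 h at 37 C. Viability measured as ATP luminescence with CellTiter-Glo after 30 min at room temperature.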

Assay [7] can be described thus: qHTS assay to identify small molecule agonists of the sonic hedgehog signaling (Shh) pathway - cell viability counter screen (AID 1259366). Further: nearly all actives have a fitted effect of over 50% in size. Further: potency means the concentration at half of the fitted maximal effect. The method in brief:
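NIH/3T3-derived Gli1-Luc reporter cells, 2,000 per well, received compound after 4 h and were treated about 23 h at 37C. Viability measured in the same wells by CellTiter-Fluor fluorescence after 1 h.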

Assay [8] in a line: qHTS assay to identify small molecule antagonists of the sonic hedgehog signaling (Shh) pathway - cell viability counter screen (AID 1259367). Further: nearly all actives have a fitted effect of over 55% in size. Further: potency means the concentration at half of the fitted maximal effect. In outline:
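After a 4 hr settling period, 3T3 Gli1-Luc cells were treated with DMSO-dissolved chemicals and conditioned medium, kept 24 hr at 37C in 5% CO2, and assayed for viability by CellTiter-Fluor fluorescence following 1 hr reagent incubation.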

Assay [9] in a line: qHTS assay to identify small molecule antagonists of the androgen receptor (AR) signaling pathway using the MDA cell line in the presence of 0.5 nM R1881 - cell viability counter screen (AID 1259242). Further: nearly all actives have a fitted effect of over 45% in size. Further: potency means the concentration at half of the fitted maximal effect. In outline:
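Counter screen for cytotoxicity run in the same wells as the AR antagonist reporter screen: MDA-kb2 cells were treated 16 hr with test compounds and 0.5 nM R1881, then live-cell protease activity was measured by fluorescence.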

The target of assay [10] is Androgen receptor (Homo sapiens) (UniProt P10275). The assay is described as follows: qHTS assay to identify small molecule antagonists of the androgen receptor (AR) signaling pathway using the MDA cell line in the presence of 0.5 nM R1881 (AID 1259243). Further: nearly all actives have a fitted effect of over 50% in size. Further: potency means the concentration at half of the fitted maximal effect. In outline: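 Luciferase luminescence is the read-out: compounds are tested for suppressing 0.5 nM R1881-driven MMTV reporter activity in MDA-kb2 cells after 16 hr at 37C.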
Chain of Androgen receptor (Homo sapiens) (P10275 whole entry, looked up): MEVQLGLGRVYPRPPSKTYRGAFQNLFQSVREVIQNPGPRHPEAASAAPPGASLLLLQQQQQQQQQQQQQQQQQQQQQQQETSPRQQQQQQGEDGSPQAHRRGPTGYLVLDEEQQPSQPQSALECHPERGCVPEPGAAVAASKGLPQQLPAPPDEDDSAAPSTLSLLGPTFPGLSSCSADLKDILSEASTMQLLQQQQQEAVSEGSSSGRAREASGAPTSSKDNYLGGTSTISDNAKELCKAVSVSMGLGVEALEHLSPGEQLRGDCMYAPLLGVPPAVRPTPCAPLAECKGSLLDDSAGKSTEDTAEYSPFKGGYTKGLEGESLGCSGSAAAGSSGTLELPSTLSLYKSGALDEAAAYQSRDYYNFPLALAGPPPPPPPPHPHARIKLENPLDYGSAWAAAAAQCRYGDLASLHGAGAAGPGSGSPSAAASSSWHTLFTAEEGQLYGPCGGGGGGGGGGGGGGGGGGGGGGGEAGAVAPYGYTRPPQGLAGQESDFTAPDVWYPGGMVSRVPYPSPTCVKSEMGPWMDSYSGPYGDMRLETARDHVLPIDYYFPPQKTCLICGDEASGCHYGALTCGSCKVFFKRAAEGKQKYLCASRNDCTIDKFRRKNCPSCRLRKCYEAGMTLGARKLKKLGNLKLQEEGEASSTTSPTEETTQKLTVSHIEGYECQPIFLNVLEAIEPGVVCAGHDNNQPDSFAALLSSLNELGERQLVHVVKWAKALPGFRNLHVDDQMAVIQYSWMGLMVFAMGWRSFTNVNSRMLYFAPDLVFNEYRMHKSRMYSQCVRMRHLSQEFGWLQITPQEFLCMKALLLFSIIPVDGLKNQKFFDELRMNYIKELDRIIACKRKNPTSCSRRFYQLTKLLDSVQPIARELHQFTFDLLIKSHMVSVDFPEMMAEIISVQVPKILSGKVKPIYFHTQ

Unmarked numbers belong to inactive results. Inconclusive results are not listed. Calls of active or inactive are those of the source. Unless noted, the call rests on the fitted dose curve; in most records, active means well fitted curve in the direction sought with a large enough effect in the repeat runs; inconclusive means weak or mixed curves; inactive means no such curve, though single readings can be large; an effect the other way counts as inactive or inconclusive.

Chain of Estrogen receptor (Homo sapiens) (P03372 whole entry, looked up): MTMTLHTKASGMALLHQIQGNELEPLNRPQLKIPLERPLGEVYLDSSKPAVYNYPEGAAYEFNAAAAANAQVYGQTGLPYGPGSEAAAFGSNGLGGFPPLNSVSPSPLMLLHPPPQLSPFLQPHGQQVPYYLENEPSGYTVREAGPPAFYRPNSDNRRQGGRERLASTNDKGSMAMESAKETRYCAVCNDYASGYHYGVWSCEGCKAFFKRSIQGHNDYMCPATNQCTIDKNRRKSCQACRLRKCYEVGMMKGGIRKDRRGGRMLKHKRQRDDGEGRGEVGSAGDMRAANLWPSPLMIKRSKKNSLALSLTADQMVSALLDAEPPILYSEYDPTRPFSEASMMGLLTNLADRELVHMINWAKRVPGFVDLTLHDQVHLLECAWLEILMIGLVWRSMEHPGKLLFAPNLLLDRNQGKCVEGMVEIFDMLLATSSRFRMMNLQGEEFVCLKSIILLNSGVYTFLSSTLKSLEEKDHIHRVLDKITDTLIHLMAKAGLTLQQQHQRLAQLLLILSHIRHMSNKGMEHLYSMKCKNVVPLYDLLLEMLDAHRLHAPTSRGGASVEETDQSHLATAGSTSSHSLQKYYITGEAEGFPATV

Consider `CN1C(=O)CC(C)(c2ccccc2)C1=O` (centres undefined), for which the Potency entry in [1], in [2], in assay [3], in [5], in assay [6] and in [7] was “inactive” in each case. Also, in assay [8], the Potency result is “inactive”. In assay [4], the compound was classed as inactive.
As for `O=C(c1ccc(O)cc1)c1ccc(Cl)cc1`, the Potency entry in [1], in assay [2], in assay [9], in assay [6] and in [8] was “inactive” each time.
On to `Cc1cc(S(=O)(=O)O)ccc1N=Nc1c(O)ccc2ccccc12`, for which the Potency entry in assay [1] is “inactive”. Besides, the Potency in [2] is 34.4 µM (active); in assay [9], 48.6 µM (active); in [5], 0.686 µM (active); in assay [7], 27.3 µM (active); in assay [8], 27.3 µM (active).
For the compound `O=c1[nH]c2ccc(S(=O)CCN3CCC(Cc4ccc(F)cc4)CC3)cc2o1` (centres undefined), the Potency result in [1], in assay [2], in assay [9], in assay [5], in assay [7] and in assay [8] was “inactive” in each case.
Turning to `Fc1c(F)c(F)c(Br)c(F)c1F`, the Potency entry in assay [1], in [2], in [9], in [5], in assay [6] and in assay [7] was “inactive” throughout. The Potency result in [8] is “inactive”.
For `O=C(CCCCCCC(=O)Nc1ccccc1)NO`, the Potency entry in [1] and in assay [2] was “inactive” throughout. The Potency in assay [3] is 3.35 µM (active). In addition, the compound was classed as inactive in assay [4].
Turning to `CC(C)CCCCCOC(=O)CCCCC(=O)OCCCCCC(C)C`, the Potency entry in assay [1], in [2], in assay [9], in assay [5], in [7] and in [8] was “inactive” each time.
For the compound `O=S(=O)(c1ccccc1)c1ccc(Cl)cc1`, the Potency entry in assay [1], in [2], in assay [9], in assay [5], in assay [6] and in [7] was “inactive” each time. Also, in assay [8], the Potency result was “inactive”.
On to `CC(=N\O)/C(C)=N/O`, for which the Potency result in [1], in assay [2], in assay [9], in assay [5], in assay [6] and in [7] was “inactive” throughout. For the same compound, the Potency entry in assay [8] was “inactive”.
As for `C(=C\c1ccccc1)/CN1CCN(C(c2ccccc2)c2ccccc2)CC1`, the Potency entry in assay [1], in assay [2], in [9], in [5], in assay [6] and in [7] was “inactive” throughout. Also, the Potency entry in assay [8] was “inactive”.
Turning to `CO[C@H]1C=CO[C@@]2(C)Oc3c(C)c(O)c4c(O)c(c5c(c4c3C2=O)=NC2(CCN(CC(C)C)CC2)N=5)NC(=O)/C(C)=C\C=C/[C@H](C)[C@H](O)[C@@H](C)[C@@H](O)[C@@H](C)[C@H](OC(C)=O)[C@@H]1C`, the Potency entry in assay [1] and in [5] was “inactive” in each case. The Potency in [2] was 47.5 µM (active); in assay [3] it was 59.8 µM (active); in [7], 26.7 µM (active); in assay [8], 23.8 µM (active). Further, the compound was called inactive in assay [4].
As for `C=CC(=O)NCOCC(C)C`, the Potency entry in assay [1], in assay [2], in assay [9], in [5], in [7] and in assay [8] was “inactive” each time.
`CCCCCCCCSCCO`: the Potency entry in assay [1], in assay [2], in assay [10], in [5], in assay [6] and in [7] was “inactive” each time. Besides, the Potency entry in [8] is “inactive”.
For the compound `C[C@@H]1C[C@H]2[C@@H]3CCC4=CC(=O)C=C[C@]4(C)[C@@]3(F)[C@@H](O)C[C@]2(C)[C@@]1(O)C(=O)CO`, the Potency entry in assay [1], in [2], in assay [9], in assay [5], in assay [6] and in assay [7] was “inactive” throughout. Moreover, the Potency result in assay [8] is “inactive”.
Turning to `CCOC(=O)c1ccccc1OC`, the Potency entry in assay [1], in assay [2], in assay [9], in assay [5], in assay [7] and in assay [8] was “inactive” each time.
For the compound `Cc1ccc(Nc2nccc(N(C)c3ccc4c(C)n(C)nc4c3)n2)cc1S(N)(=O)=O`, the Potency result in assay [1], in [2], in assay [9], in assay [5], in assay [6] and in assay [8] was “inactive” each time.
For the compound `CN(C)C(=O)Nc1ccc(Oc2ccc(Cl)cc2)cc1`, the Potency entry in assay [1], in assay [2], in assay [9], in assay [5], in assay [6] and in assay [7] was “inactive” each time. Besides, the Potency result in assay [8] is “inactive”.
`CCNC(=O)N1CCN(CCCC(c2ccc(F)cc2)c2ccc(F)cc2)CC1`: the Potency result in assay [1], in assay [5], in [6] and in [8] was “inactive” in each case. For the same compound, the Potency is 26.6 µM (active) in assay [2] and 18.8 µM (active) in [3]. For the same compound, the result in [4] was inactive.
`CC1(C)C(=O)N(Br)C(=O)N1Cl`: the Potency result in assay [1], in assay [2], in [9], in assay [5], in assay [6] and in assay [7] was “inactive” throughout. For the same compound, in assay [8], the Potency result was “inactive”.
Take `CC(C)(C)C(=O)O`: the Potency entry in [1], in [2], in assay [9], in assay [5], in assay [6] and in assay [7] was “inactive” throughout. Further, the Potency entry in assay [8] was “inactive”.
`NC(=O)Nc1ccc(Cl)c(Cl)c1`: the Potency entry in assay [1], in assay [2], in assay [9], in assay [5], in assay [7] and in assay [8] was “inactive” each time.
For the compound `CCC(C)=O`, the Potency result in assay [1], in [2], in assay [9], in assay [6], in assay [7] and in [8] was “inactive” in each case.
Take `Cc1cnc(C)c(C)n1`: the Potency result in assay [1], in assay [2], in [9], in [6], in assay [7] and in assay [8] was “inactive” in each case.
As for `C=CCNc1nc(NCC=C)nc(N2CCN(C(c3ccc(F)cc3)c3ccc(F)cc3)CC2)n1`, the Potency result in [1], in assay [2], in assay [5], in assay [7] and in assay [8] was “inactive” throughout. Further, the results for the Potency in assay [10] and in assay [3] were 10.6 µM (active) and 11.9 µM (active), respectively.
For `NC(=O)Cn1c(=O)cc(CCN2CCN(c3nccc4sccc34)CC2)c2ccc(F)cc21`, the Potency entry in assay [1], in assay [2], in assay [9] and in [6] was “inactive” in each case.
On to `C[C@]12CCC(=O)C=C1C=C[C@@H]1[C@@H]2CC[C@@]2(C)[C@H]1CC[C@@]21CCC(=O)O1`, for which the Potency result in [1], in [2], in assay [9], in assay [5], in [6] and in assay [7] was “inactive” each time. The Potency entry in assay [8] is “inactive”.
In the case of `CCOC(=O)N1CCC(n2c(=O)[nH]c3cc(Cl)ccc32)CC1`, the Potency result in assay [1], in [2], in [5], in assay [6] and in assay [7] was “inactive” in each case. Moreover, the Potency was 21.1 µM (active) in assay [10] and 23.7 µM (active) in assay [3].
As for `CC1=NN(c2ccc(C(=O)O)cc2)C(=O)C1`, the Potency result in [1], in [2], in assay [9], in assay [5], in assay [7] and in assay [8] was “inactive” each time.
